A short description of assay [1]: qHTS assay to identify aromatase inhibitors - cell viability counter screen (AID 743084).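 Note: cells stimulated with testosterone during compound exposure; nearly all actives have a fitted effect of over 55% in size.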
The target of assay [2] is Aryl hydrocarbon receptor (Homo sapiens) (UniProt P35869). As to the kind of experiment: qHTS assay to identify small molecule that activate the aryl hydrocarbon receptor (AhR) signaling pathway (AID 743085).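 For activation: HG2L7.5c1 human HepG2 liver cells with stably integrated DRE-driven firefly reporter; series mostly up to about 70 µM.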 Note: nearly all actives have a fitted effect of over 15% in size. Note: potency is the fitted concentration of half-maximal effect. In outline: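 HepG2 cells (HG2L7.5c1) stably carrying a firefly luciferase reporter driven by 20 dioxin responsive elements were exposed to compound for 24 h at 37C after a 5 h settling period; luminescence rise (ONE-Glo) indicated activation.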
Sequence of Aryl hydrocarbon receptor (Homo sapiens) (P35869 whole entry, looked up): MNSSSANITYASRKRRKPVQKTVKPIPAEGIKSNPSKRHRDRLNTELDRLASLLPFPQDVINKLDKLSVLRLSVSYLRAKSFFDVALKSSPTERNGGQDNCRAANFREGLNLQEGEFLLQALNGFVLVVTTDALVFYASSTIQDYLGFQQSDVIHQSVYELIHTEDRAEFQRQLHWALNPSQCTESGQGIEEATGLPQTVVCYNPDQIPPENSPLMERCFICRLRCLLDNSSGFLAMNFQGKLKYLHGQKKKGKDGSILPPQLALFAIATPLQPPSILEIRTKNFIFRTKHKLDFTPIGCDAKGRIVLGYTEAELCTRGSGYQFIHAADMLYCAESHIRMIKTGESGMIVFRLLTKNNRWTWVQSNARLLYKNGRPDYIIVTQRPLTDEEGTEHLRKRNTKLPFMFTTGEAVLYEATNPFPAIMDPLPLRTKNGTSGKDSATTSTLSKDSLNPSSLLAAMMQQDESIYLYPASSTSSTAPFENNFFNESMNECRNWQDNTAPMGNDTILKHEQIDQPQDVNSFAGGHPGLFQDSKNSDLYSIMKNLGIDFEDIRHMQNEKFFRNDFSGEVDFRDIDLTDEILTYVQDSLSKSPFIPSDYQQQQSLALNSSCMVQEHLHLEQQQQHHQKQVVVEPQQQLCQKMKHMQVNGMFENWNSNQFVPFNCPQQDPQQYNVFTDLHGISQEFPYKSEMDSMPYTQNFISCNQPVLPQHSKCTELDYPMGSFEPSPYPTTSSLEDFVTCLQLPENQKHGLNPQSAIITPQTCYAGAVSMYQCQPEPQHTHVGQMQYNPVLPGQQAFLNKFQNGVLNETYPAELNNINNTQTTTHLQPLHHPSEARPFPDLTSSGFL
(Quantitative high-throughput screening tests each substance at several concentrations.)

Assay [3] can be described thus: qHTS assay to identify small molecule that activate the aryl hydrocarbon receptor (AhR) signaling pathway - cell viability counter screen (AID 743086).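 Note: HepG2 liver cells carrying the AhR DRE luciferase reporter; series mostly up to about 70 µM; nearly all actives have a fitted effect of over 45% in size.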 The method in brief:
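HepG2-AhR-luc (HG2L7.5c1) cells, 4000/well, were preincubated 5 h at 37C, exposed to compound in qHTS format for 24 hr at 37C, then given CellTiter-Fluor for 30 min; viability was read as fluorescence in the reporter wells.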

The target in assay [4] is Peroxisome proliferator-activated receptor gamma (Homo sapiens) (UniProt P37231). As to the kind of experiment: qHTS assay to identify small molecule agonists of the peroxisome proliferator-activated receptor gamma (PPARg) signaling pathway (AID 743094; active = well fitted activation curve with a large enough effect in the signal ratio in the repeat runs, not every such curve was filed as active; the % refers to the signal ratio). In outline:
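Agonism was assessed in a beta-lactamase reporter system, HEK293H cells with a stably integrated UAS-bla construct under PPARg control; the 17 h treatment at 37C preceded a 1 h room-temperature FRET substrate read.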

The target is the same in assay [5]. As to the kind of experiment: qHTS assay to identify small molecule antagonists of the peroxisome proliferator-activated receptor gamma (PPARg) signaling pathway (AID 743191; calls by dose curve; note: series mostly up to about 63 µM; nearly all actives have a fitted effect of over 30% in size). The method in brief:
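GeneBLAzer PPARg UAS-bla HEK293H cells carrying a UAS-driven beta-lactamase reporter were plated at 3000 cells/well, preincubated 5 h at 37C, then given compound for 17 h at 37C; LiveBLAzer B/G FRET substrate was read after 1 h at room temperature.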

The nature of assay [6]: qHTS assay to identify small molecule antagonists of the peroxisome proliferator-activated receptor gamma (PPARg) signaling pathway - cell viability counter screen (AID 743194). Note: nearly all actives have a fitted effect of over 55% in size. The method in brief:
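PPARg-UAS-bla HEK293H cells were plated, rested 5 h at 37 C, then treated with compounds plus rosiglitazone (50 nM final) for 17 h at 37 C; viability was then read by CellTiter-Glo luminescence after 30 min at room temperature.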

Assay [7] is described as follows: qHTS assay for small molecule agonists of the antioxidant response element (ARE) signaling pathway (AID 743202; active = well fitted activation curve with a large enough effect in the signal ratio in the repeat runs, not every such curve was filed as active; the % refers to the signal ratio; note: potency is the fitted concentration of half-maximal effect). In outline:
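Following a 16 h, 37 C exposure of reporter HepG2 cells (ARE-driven beta-lactamase, 2,000 cells/well) to compounds, FRET substrate was applied for 2 h at room temperature and fluorescence intensity recorded.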

The nature of assay [8]: qHTS assay for small molecule agonists of the antioxidant response element (ARE) signaling pathway - cell viability counter screen (AID 743203; calls by dose curve; note: nearly all actives have a fitted effect of over 55% in size). In outline:
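ATP content via CellTiter-Glo luminescence served as the viability measure. Cells: ARE-bla HepG2, 2,000 per well. Exposure: 16 hrs, 37C/5% CO2.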

Assay [9] can be described thus: qHTS assay for small molecule activators of the heat shock response signaling pathway - cell viability counter screen (AID 743209). Note: nearly all actives have a fitted effect of over 50% in size. The method in brief:
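Compounds dissolved in DMSO were added to overnight-plated HSE-bla HeLa cells and left 5 h at 37 C. Cell viability was quantified by luminescence using CellTiter-Glo.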

Assay [10] can be described thus: qHTS assay for small molecule activators of the heat shock response signaling pathway (AID 743210; active = well fitted activation curve with a large enough effect in the signal ratio in the repeat runs, with a control signal flat, not every such curve was filed as active; the % refers to the signal ratio; note: potency is the fitted concentration of half-maximal effect; for activation: series mostly up to about 63 µM). In outline:
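Heat shock element–beta-lactamase HeLa reporter cells; qHTS with compounds for 5 h at 37 C; detection by FRET substrate fluorescence after 2.5 h at RT.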

Values joined by “and” are separate entries in the source; they are usually repeats but may differ in a detail not shown here. Equal values may be shown once. Results filed as inconclusive are left out. A structure can be active in one record and inactive in another. Active and inactive are the calls of the source. Unless noted, calls come from the whole dose curve; as a rule, active = well fitted curve in the direction sought with a large enough effect in the repeat runs; inconclusive = weak or mixed curves; inactive = no such curve, though single readings can be large; an effect the other way counts as inactive or inconclusive.

This passage reports Potency and outcome results from PubChem BioAssay (Tox21).

Sequence of Peroxisome proliferator-activated receptor gamma (Homo sapiens) (P37231 whole entry, looked up): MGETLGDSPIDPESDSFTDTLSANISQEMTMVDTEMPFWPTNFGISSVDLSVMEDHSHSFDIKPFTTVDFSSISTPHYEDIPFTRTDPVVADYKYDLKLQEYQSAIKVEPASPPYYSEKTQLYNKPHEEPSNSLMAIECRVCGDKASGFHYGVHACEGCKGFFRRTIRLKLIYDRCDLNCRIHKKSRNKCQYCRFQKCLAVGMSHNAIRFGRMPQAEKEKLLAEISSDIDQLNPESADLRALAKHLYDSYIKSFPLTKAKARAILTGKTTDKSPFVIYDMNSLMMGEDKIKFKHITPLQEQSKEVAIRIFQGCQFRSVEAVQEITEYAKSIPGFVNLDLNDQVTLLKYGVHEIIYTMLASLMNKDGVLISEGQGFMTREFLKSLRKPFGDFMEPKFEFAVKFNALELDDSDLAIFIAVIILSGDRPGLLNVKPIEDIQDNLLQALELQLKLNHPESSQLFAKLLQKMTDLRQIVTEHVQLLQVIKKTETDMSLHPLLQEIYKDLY

As for `O=c1[nH]c2cc(C(F)(F)F)c(N3CCOCC3)cc2n(CP(=O)(O)O)c1=O`, the Potency result in [1], in assay [2], in assay [3], in assay [5], in assay [6] and in assay [7] was “inactive” throughout. For the same compound, the Potency entry in assay [8], in assay [9] and in assay [10] was “inactive” throughout. In addition, the compound was called inactive in [4].
As for `COc1ccc(C)cc1`, the Potency entry in assay [1], in [2], in assay [3], in assay [5], in assay [6] and in assay [7] was “inactive” throughout. The Potency entry in assay [8] and in assay [9] was “inactive” each time. Also, the compound was called inactive in assay [4].
For the compound `O=C(O)CCCc1c[nH]c2ccccc12`, the Potency result in assay [1], in assay [2], in assay [3], in assay [5], in assay [6] and in assay [7] was “inactive” in each case. Also, the Potency result in assay [8], in assay [9] and in assay [10] was “inactive” throughout. Moreover, the call in assay [4] was inactive.
As for `C1CCCCC1`, the Potency result in assay [1], in assay [2], in [3], in assay [5], in assay [6] and in assay [7] was “inactive” each time. Also, the Potency entry in assay [8], in assay [9] and in [10] was “inactive” in each case. In addition, the compound was classed as inactive in assay [4].
Regarding `CCCCCCCCCCCCCCN(C)C`, the Potency result in assay [1], in assay [2], in assay [3], in [5], in assay [6] and in [7] was “inactive” in each case. Besides, the Potency entry in assay [9] and in assay [10] was “inactive” in each case. In addition, in assay [4], the result was inactive.
For the compound `COc1ccc2nc(S(=O)Cc3ncc(C)c(OC)c3C)[nH]c2c1` (stereo unspecified), the Potency entry in [1], in assay [3], in assay [5], in assay [6] and in [9] was “inactive” in each case. Also, the Potency was 48 µM (active) in assay [2]; 17 µM (active) and 16.8 µM (active) in assay [7]; 30.5 µM (active) and inactive in assay [10]. Besides, the call in [4] was inactive.
Take `FC(F)(F)C(F)(F)C(F)(F)C(F)(F)CCI`: the Potency entry in assay [1], in [2], in [3], in assay [5], in assay [6] and in [7] was “inactive” throughout. The Potency entry in [8] and in assay [9] was “inactive” throughout. The result in [4] was inactive.
On to `C=CC(=O)NC(C)C`, for which the Potency entry in [1], in [2], in assay [3], in assay [5], in assay [6] and in assay [7] was “inactive” throughout. The Potency result in [9] and in assay [10] was “inactive” each time. Also, the compound was called inactive in assay [4].
Consider `CCN(CC)C(=O)N1CCN(C)CC1`, for which the Potency entry in assay [1], in assay [2], in [3], in assay [5], in assay [6] and in assay [7] was “inactive” throughout. The Potency entry in assay [8] and in assay [10] was “inactive” in each case. Further, the call in assay [4] was inactive.
As to `CC[C@@H](CO)NCCN[C@@H](CC)CO`, the Potency entry in assay [1], in [2], in assay [3], in assay [5], in assay [6] and in assay [7] was “inactive” throughout. In addition, the Potency result in assay [8], in assay [9] and in assay [10] was “inactive” throughout. Also, in assay [4], the outcome was inactive.
Take `O=c1[nH][nH]c(=O)c2cc([N+](=O)[O-])ccc12`: the Potency result in assay [1], in assay [2], in assay [3], in assay [5], in assay [6] and in [7] was “inactive” in each case. For the same compound, the Potency entry in assay [8], in assay [9] and in assay [10] was “inactive” throughout. Also, the call in [4] was inactive.
Regarding `CCC(C)(C)C(=O)O`, the Potency result in assay [1], in assay [2], in assay [3], in [5], in assay [6] and in assay [7] was “inactive” throughout. For the same compound, the Potency entry in assay [8], in [9] and in assay [10] was “inactive” each time. Further, the call in assay [4] was inactive.
For the compound `C=CC(=O)O`, the Potency result in assay [1], in [2], in assay [3], in [5], in assay [6] and in assay [8] was “inactive” throughout. Further, the Potency entry in assay [9] is “inactive”. For the same compound, in [4], the compound was classed as inactive.
Regarding `CNc1c2c(nn1C)CCCC2`, the Potency entry in assay [1], in assay [2], in assay [3], in [5], in assay [6] and in [7] was “inactive” in each case. Also, the Potency entry in assay [9] and in assay [10] was “inactive” in each case. For the same compound, the outcome in assay [4] was inactive.
As for `CCCCCCCCCCCCCOC(=O)CCSCCC(=O)OCCCCCCCCCCCCC`, the Potency result in assay [1], in assay [2], in [3], in assay [6], in assay [7] and in assay [8] was “inactive” throughout. The Potency result in [9] and in assay [10] was “inactive” in each case. Moreover, in [4], the compound was classed as inactive.
As to `CC(C)(C)S`, the Potency result in assay [1], in [2], in [3], in assay [6], in assay [7] and in assay [8] was “inactive” each time. For the same compound, the outcome in assay [4] was inactive.
Turning to `CC1CCc2nccnc21` (stereo unspecified), the Potency entry in assay [1], in assay [2], in [3], in assay [6], in assay [7] and in assay [8] was “inactive” throughout. Besides, the Potency entry in assay [9] and in [10] was “inactive” each time. The outcome in [4] was inactive.
With `OCC(CO)n1cnc(-c2ccc(F)cc2)c1-c1ccnc(Oc2ccccc2)n1`, the Potency result in [1], in assay [2], in assay [3], in [5], in assay [6] and in [9] was “inactive” in each case. In addition, the Potency result in assay [10] was “inactive”. Also, the result in [4] was inactive.
`COc1ccc(C2C(=O)c3ccccc3C2=O)cc1`: the Potency result in assay [1], in assay [2], in assay [3], in assay [5], in [7] and in assay [9] was “inactive” throughout. In addition, the Potency result in assay [10] was “inactive”. In [4], the compound was called inactive.
For the compound `CC(C)C(O)C(C)(C)CO` (stereo unspecified), the Potency entry in assay [1], in assay [2], in assay [3], in assay [6], in assay [7] and in assay [8] was “inactive” in each case. In addition, the Potency entry in assay [9] and in [10] was “inactive” each time. The result in assay [4] was inactive.
As to `c1ccc2sc(SSc3nc4ccccc4s3)nc2c1`, the Potency entry in [1], in [2], in assay [3], in assay [6] and in assay [9] was “inactive” each time. Further, the result in assay [4] was inactive. The Potency in assay [7] is 13 µM (active).
Consider `CC(CO)(CO)C(=O)O`, for which the Potency result in assay [1], in [2], in assay [3], in assay [6], in [7] and in assay [8] was “inactive” each time. The Potency entry in [10] was “inactive”. In addition, the compound was called inactive in assay [4].
Turning to `CC(O)Cn1cnc2c1c(=O)n(C)c(=O)n2C` (stereo unspecified), the Potency result in assay [1], in assay [2], in assay [3], in [6], in assay [7] and in assay [9] was “inactive” in each case. Besides, in assay [10], the Potency result is “inactive”. For the same compound, in assay [4], the compound was called inactive.
Regarding `CC(=O)C(=O)CC(C)C`, the Potency result in assay [1], in [2], in [3], in assay [6], in [7] and in [8] was “inactive” each time. Also, the Potency result in assay [9] was “inactive”. For the same compound, in assay [4], the result was inactive.
On to `O=CNNC=O`, for which the Potency result in assay [1], in [2], in assay [3], in assay [6], in assay [7] and in assay [8] was “inactive” each time. Further, in assay [4], the outcome was inactive.
For `C/C(C=O)=C\c1ccccc1`, the Potency result in assay [1], in [2], in assay [3], in assay [5], in assay [6] and in assay [9] was “inactive” throughout. For the same compound, the Potency entry in assay [10] is “inactive”. The compound was called inactive in assay [4].
Consider `Cc1ccc(N(CC2=NCCN2)c2cccc(O)c2)cc1`, for which the Potency result in [1], in assay [2], in assay [3], in assay [5], in [6] and in assay [8] was “inactive” throughout. The Potency entry in assay [9] and in assay [10] was “inactive” each time. In addition, the outcome in assay [4] was inactive.
